Reference: ChEMBL document CHEMBL4513216, “Probing the Open Global Health Chemical Diversity Library for Multistage-Active Starting Points for Next-Generation Antimalarials” (ACS Infect Dis, 2020)
Among all 69,000 compounds or so, about 8,600 (12%) showed an effect of 50% or more. The sample holds strong results, similar compounds and a random draw of the others, so the mix is not that of the screen.

test system: Plasmodium berghei; assay: Screen against P. berghei liver stage (PbLuc), transformed with Luciferase, at 10uM; assay type: functional, HepG2; details: tested at 10 uM

| Compound | INHIBITION [%] |
| --- | --- |
| O=C(c1ccc[nH]1)N1C[C@@H]2CC[C@H]1CN(c1ncccn1)C2 | -16.5 |
| CNc1cc2c(nn1)CCN(C(=O)c1coc(Br)c1)C2 | 3.73 |
| Cc1cc(NC(=O)Cn2ccccc2=O)n(C)n1 | 11.5 |
| CC(C)NC(=O)N1CCC2(CC1)NC(=O)CC2c1ccncc1 (stereo unspecified) | -3.51 |
| CCc1ccc(CN2CCC3(CC2)NC(=O)CC3c2ccncc2)o1 (stereo unspecified) | 21.6 |
| OCCN1CCCC(c2nccnc2Oc2ccccc2)C1 (stereo unspecified) | -3.31 |
| CC(C)n1[nH]c(=O)c2c1NC(=O)CC2c1ccncc1 (stereo unspecified) | -19.1 |
| CC(=O)c1cccc(NC(=O)COc2c(C)n(C)ccc2=O)c1 | -19 |
| O=C(CN1CCOC(CNc2cccnn2)C1)NCc1ccccn1 (stereo unspecified) | 23.5 |
| Cn1ncc(C(=O)N2CCOCC2)c1Cl | 0.57 |
| Cc1cc(C)n(CNc2nonc2C(N)=O)n1 | 44.1 |
| Cc1cnc(N2CCn3cc(CNC(=O)CC4CC4)nc3C2)nc1 | 25.6 |
| Cc1cccc(NCC(=O)Nc2cc(F)ccc2F)c1C(N)=O | -33.7 |
| CCOCC1CN(Cc2ccc(F)cc2)Cc2nn(C)cc21 (stereo unspecified) | 41.6 |
| Cc1ccc(CN2CCC[C@]3(C(=O)O)CN(c4ncccn4)C[C@@H]3C2)o1 | 15.9 |
| O=C(c1cccs1)N1CCC(O)(CN2CCc3ccccc3C2)C1 (stereo unspecified) | 37.5 |
| COc1ccccc1C1CCN(c2ccc3cc[nH]c3n2)CC1 | 88.2 |
| CCn1nc2c(cc1=O)CN(CC(=O)Nc1nccs1)CC2 | 18.2 |
| CN1CC(Nc2ccc(Br)cc2C#N)CCC1=O (stereo unspecified) | 58.9 |
| COCCC(=O)NCC(O)c1c(F)cccc1F (stereo unspecified) | -2.92 |
| CCc1ncc(CNCc2cccnc2N(C)C)cn1 | -0.29 |
| CCS(=O)(=O)N1CCc2c(cccc2NC(=O)NCCOC)C1 | 3.95 |
| COc1ccccc1-c1csc(NC(=O)N2CCN(C)CC2C)n1 (stereo unspecified) | -9.08 |
| CC(C)n1c(C2CCCN(Cc3ccnn3C)C2)nc2ccccc21 (stereo unspecified) | 23.9 |
| CC(Cn1ccnc1)NC(=O)C1(c2ccccc2)CC1 (stereo unspecified) | 46.2 |
| CC(Cn1cccn1)NC(=O)NCc1cccnc1OC1CCCC1 (stereo unspecified) | -21.7 |

| Compound | INHIBITION [%] |
| --- | --- |
| CC(C(=O)NCc1ccnc(OCC(F)(F)F)c1)n1cncn1 (stereo unspecified) | -18.2 |
| CCCNC(=O)NC(=O)CN1CCN(Cc2nccn2CC)CC1 | 5.308 |
| CN(C)C(=O)N1CCc2c(COCC3CC3)cncc2C1 | 59 |
| CN(C)CCOCc1nnc2n1CCN(Cc1ccoc1)CC2 | 0.618 |
| CCc1cccc(C)c1NC(=O)NCCCN(CC)S(C)(=O)=O | -17.7 |
| CC(C)=CCN1C(=O)[C@@H]2CC[C@H]1CN(c1ncccn1)C2 | 12.7 |
| CCCNC(=O)c1cc(-c2cnc(N3CCCC3)nc2)cn1C | 64.9 |
| CC(C)c1cc(CN(C)C(=O)CN2CCCCC2=O)no1 | 15.4 |
| O=C(C1CCCCC1)N1CCCC([C@@H]2C[C@H](C(F)F)n3ncnc3N2)C1 (stereo partly specified) | 25.26 |
| Cc1cnn(CCCn2ncc(N3CCC(CN)C3)cc2=O)c1 (stereo unspecified) | 66.5 |
| CC(Nc1ccc(C(F)(F)F)cc1C#N)c1cccc(S(N)(=O)=O)c1 (stereo unspecified) | 28.6 |
| Cc1ccc(SCCCNC(=O)c2cn(C3CCC(N)CC3)nn2)cc1 (stereo unspecified) | -164 |
| COc1ccc(-c2ccoc2)cc1CNC1CCCC1 | 61.9 |
| Cn1[nH]c(C2CCC2)c(-c2ccc3c(c2)OCO3)c1=N | 64.7 |
| CCCN1CCN(C(=O)Nc2ccccc2Cl)[C@H]2CS(=O)(=O)C[C@H]21 | -32.9 |
| O=C(NCCCNc1ccc(C(F)(F)F)cn1)c1ccc(F)cc1 | 67.3 |
| CCC(CNC(=O)c1cc(OC)ccc1Br)N1CCc2ccccc2C1 (stereo unspecified) | 33.5 |
| Cc1cc(S(=O)(=O)N(CCO)C2CC2)ccc1F | 26.1 |
| Cn1nccc1C(=O)N1CCOC(Cc2cccnc2)C1 (stereo unspecified) | 39.2 |
| Cc1ccc(C)c(C(=O)NC2CCC(N3C(=O)CCC3=O)CC2)c1 (stereo unspecified) | -56.4 |
| CN(Cc1ccccc1)CC1(O)CCCN(CC(C)(C)C)C1=O (stereo unspecified) | 51.8 |
| c1ccc(Cc2cncc(C3CCCN3C3CCOCC3)n2)cc1 (stereo unspecified) | 10.175 |
| N#Cc1cc2c(nc1SCc1cc(O)nc(O)n1)CCCCC2 | 66.4 |
| Brc1ccc(-c2nnc(CN(Cc3cccs3)CC3CCCO3)o2)s1 (stereo unspecified) | 90.2 |
| CN(CC1Cc2ccccc2CN1C)c1nc(N)nc2c1CCNCC2 (stereo unspecified) | 30.8 |
| Cc1noc(C2CCCN(C(=O)c3ccc(Br)o3)C2)n1 (stereo unspecified) | 60.5 |

| Compound | INHIBITION [%] |
| --- | --- |
| COCCOC(=O)N1CCN2C[C@@H](CO)[C@H](c3ccccc3)[C@H]2C1 | -8.8 |
| Cc1ccc(C2=CCN(C(=O)C3CCN(C)C(=O)C3)CC2)cc1 (stereo unspecified) | -14.7 |
| CCc1nnc(CN2CCOC(Cn3cccn3)C2)o1 (stereo unspecified) | -5.25 |
| CCOc1ccc(C#N)cc1NCc1cc(C)on1 | 51.7 |
| Fc1cccc(CN2C[C@@H]3COC[C@]3(COCc3ccncc3)C2)c1 | 49.7 |
| c1cc(-c2cnccn2)cc(-c2ccn(CCCN3CCCCC3)n2)c1 | 26.9 |
| Cc1cccc(CN2CCC3(CC2)CC(Oc2cccnc2)C3)n1 | 0.923 |
| CCOC(=O)N1CCN(c2nc(NCCO)c3ccccc3n2)CC1 | 6.54 |
| O=C(Nc1nc2c(s1)CN(S(=O)(=O)C1CC1)CC2)c1c(F)cccc1F | -45.9 |
| CN(C)C(=O)N1Cc2nnn(C)c2C(COCC2CC2)C1 (stereo unspecified) | 41.8 |
| CC(C)CN1CCC(NC(=O)c2ccc(Cl)cc2Cl)CC1 | 90.2 |
| CCS(=O)(=O)N1Cc2c(Cn3ccnc3)nn(C(C)C)c2C1 | 65.1 |
| Cc1oc(-c2nc(C#N)c(NC(C)C)o2)cc1S(=O)(=O)N1CCCCC1 | 60.1 |
| CNC(=O)C1Cn2ccnc2C2(CCN(C(=O)c3ccoc3C)CC2)O1 (stereo unspecified) | -7.7 |
| CCn1cc(Br)c(C(=O)NCc2ccc(F)cc2)n1 | -34 |
| COC(=O)[C@@H]1CCCN1C(=O)c1cn(CCCc2ccccc2)nn1 | 2.4 |
| O=C1CCCN1C1CCCN(CCOc2ccc(F)cc2)C1 (stereo unspecified) | 31.2 |
| Cc1cc(C(=O)N2CCN(CC(O)Cn3cccn3)CC2)c(C)o1 (stereo unspecified) | 29.6 |
| Cc1nc(N2Cc3cnn(Cc4ccc(F)cc4)c3C2)no1 | 12.8 |
| N#Cc1cccc(OC23CCCN(CC2)C3)c1 (stereo unspecified) | 21.2 |
| O=C(CC1CC1)NC[C@]12COC[C@H]1CN(c1ncc(F)cn1)C2 | 1.48 |
| c1cnc(N2CCOCC3(CNCCO3)C2)nc1 (stereo unspecified) | 22.2 |
| CN(Cc1nccn1CC(F)(F)F)C(=O)c1cccc(N(C)C)c1 | -15.7 |
| O=C(NCC(F)(F)F)c1ccc(-n2cccn2)nn1 | -27.8 |
| c1ccc(CO[C@@H]2CN(Cc3nccs3)[C@@H]3COC[C@@H]32)nc1 | 59.3 |
| N[C@H]1CN(S(=O)(=O)c2cccnc2)C[C@@H]1C1CC1 | 1.98 |

| Compound | INHIBITION [%] |
| --- | --- |
| CC(C)(C)n1ncc(NCc2ccccc2)c(Cl)c1=O | 61.1 |
| CCc1ccc(C(=O)N2CCC(Nc3ccc(C)nn3)CC2)o1 | 33.8 |
| CN(C)c1cc(C(=O)N2CCCCC2Cn2cccn2)ccn1 (stereo unspecified) | 17.5 |
| Cc1nc(C)c(C(=O)N2C[C@@H](C(=O)O)[C@H](C3CC3)C2)s1 | 76.9 |
| CC(C)C(C)(C#N)NC(=O)CN1CCCN(Cc2ccccc2F)CC1 (stereo unspecified) | 82.4 |
| O=C(c1cscn1)N1CCC2(CN(Cc3nccs3)C2)C1 | 15.9 |
| CCN1C(=O)CC(c2ccccc2)C12CCN(CC1CCOCC1)CC2 (stereo unspecified) | 43.2 |
| CCc1nc(C2CCCN(C(=O)CN(C)S(C)(=O)=O)C2)no1 (stereo unspecified) | 51.3 |
| c1coc(-c2nnc(CN(Cc3cccs3)CC3CCCO3)o2)c1 (stereo unspecified) | 16.6 |
| O=C1CC2(CCN(Cc3ccc(Cl)s3)C2)C(=O)N1 (stereo unspecified) | 61.6 |
| CCC(NS(=O)(=O)c1ccc(C(=O)NC2CC2)cc1)c1cnn(C)c1 (stereo unspecified) | -10.1 |
| COc1ncccc1NC(=O)N1CCOCC1C (stereo unspecified) | 45.4 |
| Cc1ncc2c(n1)CCN(C(C(N)=O)c1ccccc1)C2 (stereo unspecified) | -4.4 |
| COc1ccccc1CNC(=O)c1ccccc1-n1cnc(CN)c1 | -1.85 |
| CN(C)C(=O)c1coc(COc2ccccc2)n1 | 19.4 |
| CCCC(=O)N(C)CC(=O)Nc1ccc(Br)cn1 | -9.37 |
| CN1CCN(c2ncc3c(=O)n(Cc4ccco4)ccc3n2)CC1 | 41.3 |
| CC(C)CCc1cc(C(=O)O)nc2[nH]c(=O)[nH]c(=O)c12 | 2.29 |
| O=C(c1ccco1)N1CC[C@H]2C[C@@H](c3nccs3)O[C@@H]2C1 | -7.59 |
| Cc1cnn(CC2CCCCN2CCCS(=O)(=O)N(C)C)c1 (stereo unspecified) | 13.3 |
| CN1CCC(c2nnc(CN3CCOCC3)n2C)CC1 | 27.7 |
| COc1ccccc1CC(=O)N1CC[C@H](O)[C@]2(CCCO2)C1 | -12.2 |
| CCc1ocnc1C(=O)N1CCCC1c1noc(C2CC2)n1 (stereo unspecified) | 34.2 |
